From PubChem BioAssay AID651791 (National Center for Advancing Translational Sciences (NCATS), 2012)
Results filed as inconclusive are left out. Activity calls are given as the source filed them. Calls follow the shape of the dose curve; as a rule, active = well fitted inhibition curve with a large enough effect; inconclusive = small, poorly fitted or top-dose-only effect; inactive = no such curve, though single readings can be large or run the other way.

Assay: InCell qHTS Assay for Inhibitors of the mTORC1 Signaling Pathway in MEF (Tsc2-/-, p53-/-) Cells: Hit Validation;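 also: phospho-S6 Ser235/236 signal normalized to propidium iodide cell count per well; nearly all actives have a fitted effect of over 75% in size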
Details: phospho-rpS6 immunofluorescence, 24 h; activity change, negative = inhibition: at 38.3 µM (top of the series)
Potency is read from the fitted curve at half-maximal effect.

Row | SMILES | activity change, negative = inhibition [%] | Potency
1 | CCOc1cc(CNCCSc2nnnn2C)cc(Cl)c1OCc1ccc(Cl)cc1 | -100 | 
2 | COc1ccc(C(C(=O)Nc2ccc(C(C)C)cc2)N(C)C(=O)Cc2cccs2)cc1 (stereo not given) | -100 | 
3 | COc1cc(CNc2ccc3c(c2)ncn3C(C)C)cc(OC)c1OC | -100 | 
4 | O=C(NCc1ccc(F)cc1)c1ccc2c(Cl)c3c(nc2c1)CCCC3 | -100 | 
5 | CCS(=O)(=O)c1ncc(Cl)c(C(=O)Nc2ccccc2)n1 |  | 2.61 µM (active)
6 | COc1cc(O)ccc1-c1nc2ccc(Br)cn2c1Nc1ccccc1C | -100 | 
7 | CCS(=O)(=O)c1ncc(Cl)c(C(=O)N(Cc2ccccc2)c2ccc(OC)cc2)n1 |  | 2.93 µM (active)
8 | COc1ccc(-c2noc(CSc3nc(N)cc(=O)[nH]3)n2)cc1 | -100 | 
9 | COc1ccc(NC(=O)CSc2nc3ccccc3n2Cc2cccc(OC)c2)cc1 | -100 | 
10 | Cn1nc(-c2ccc(OCC(=O)Nc3ccc(Cl)cc3)cc2)c2ccccc2c1=O | -100 | 
11 | Cc1ccc(-n2ncc(C(=O)NCCCN3CCc4ccccc4C3)c2C2CCN(C(=O)OC(C)(C)C)CC2)c(C)c1 | -100 | 
12 | Cc1ccc(S(=O)(=O)Nc2ccc3c(c2)c(C(=O)OC(C)C)c(C)n3S(=O)(=O)c2ccc(C)cc2)cc1 | -100 | 
13 | CCc1ccc(-n2c(=O)c3c4c(sc3n(CC(=O)c3ccc(F)cc3)c2=O)CCC4)cc1 |  | 9.27 µM (active)
14 | COC(=O)c1ccccc1NC(=O)Cn1c(=O)n(-c2ccc(C)cc2)c(=O)c2ccccc21 | -18.6 | 
15 | Cc1cccc(CS(=O)(=O)c2ncc(Cl)c(C(=O)NCc3ccccc3)n2)c1 |  | 10.4 µM (active)
